Assay outcomes (PubChem BioAssay)
MEKK2 mut-MEK5: signal of MEK5 binding to mutant human MEKK2 PB1 domain. percent response, % at 10 µM. hit rate 0.35% among 290,000. bead flow cytometry, Alexa488-MEK5 binding to MEKK2 mutant; in the data active means percent response above about 24%, passing the limit was not always enough
MEKK2 WT-MEK5: raises or lowers MEK5 binding to wildtype human MEKK2 PB1 domain; bead flow cytometry, Alexa488-MEK5 binding to MEKK2 WT; actives lie on both sides; AID 1531; Q9Y2U5; binding response (% of control), % at 10 µM; hit rate 1.1% among 290,000; in the data active means binding response below about 67% or above about 130%
MEKK3 PB1 HTS: raises or lowers MEK5 binding to the human MEKK3 PB1 domain. bead-based flow cytometry, Alexa488-MEK5 binding to MEKK3; actives lie on both sides; 0 = blocked by unlabeled MEK5, 100 = vehicle. binding response (% of control), % at 10 µM. hit rate 1.4% among 290,000. AID 1529;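 active means binding response more than 3 SD above or below the average of its plate-row segment, actives on both sides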;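 further: Alexa488 bead fluorescence after subtracting the streptavidin-only scavenger bead signal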
GRK2 inh: inhibitors of human GRK2 displacing RNA aptamer; P25098; bead flow cytometry, FAM-aptamer displacement from GRK2; inhibition of aptamer binding, % at 10 µM; hit rate 0.59% among 330,000; AID 488847;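 active means inhibition of aptamer binding above 40%, roughly 3 SD of noise, on plates passing a quality check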;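 further: median bead fluorescence of bound FAM aptamer so fluorescent compounds give negative values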
MEKK2wt confirm: raises or lowers MEK5 binding to wildtype human MEKK2, retest; binding response (% of control), % at 10 µM; hit rate 2.4% among 5,900; bead flow cytometry, Alexa488-MEK5 binding to MEKK2 WT; actives lie on both sides; shares compounds with MEKK3 PB1 HTS; AID 1892; in the data active means binding response below about 16% or above about 210%; inactive means in between
MEKK2mut confirm: signal of MEK5 binding to mutant human MEKK2, retest. shares compounds with MEKK3 PB1 HTS. hit rate 2% among 5,900. percent response, % at 10 µM. AID 1893. bead flow cytometry, Alexa488-MEK5 binding to MEKK2 mutant; in the data active means percent response mostly above about 71%, no sharp cut-off; inactive means mostly below about 38%;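 further: higher means compound restores mutant binding toward wildtype level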
MEKK3-MEK5 inh: MEKK3-MEK5 PB1 inhibition, single concentration confirmation | binding response (% of control), % at 10 µM | hit rate 1.8% among 5,900 | shares compounds with MEKK3 PB1 HTS | bead flow cytometry, Alexa488-MEK5 binding to MEKK3; hits give low values;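 active means binding response below 72% of control, or above a set upper limit, though filed actives all read lower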;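 further: 100% = DMSO only wells and 0% = binding blocked by excess unlabeled MEK5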
* hit, by the source's call; [ ] = dose if it differs, or a comment. The list is not random: actives were taken first. Their share in the collection is about 2.5%.

For COc1ccc2c(CSc3nnc(-c4cccnc4)n3-c3ccccc3F)cc(=O)oc2c1 the results were MEKK2 mut-MEK5 0.0, MEKK2 WT-MEK5 102.0, MEKK3 PB1 HTS 115.0 and GRK2 inh 2.0.
For CCC1(CC)C(=O)C2=C3C1[C@H](C(=O)OC)CC(C(=O)OC)C[C@H]3[C@H]1C(=O)N(c3ccccc3)C(=O)[C@H]1[C@H]2C (stereo partly drawn) the results were MEKK2 mut-MEK5 -9.0, MEKK2 WT-MEK5 75.0, MEKK3 PB1 HTS 57.0*[inhibitor], GRK2 inh 0.0, MEKK2wt confirm 96.0, MEKK2mut confirm 6.0 and MEKK3-MEK5 inh 97.0.
Screening COCCNc1nc2c(c(=O)n(Cc3ccccc3F)c(=O)n2C)n1C returned MEKK2 mut-MEK5 12.0, MEKK2 WT-MEK5 107.0, MEKK3 PB1 HTS 107.0 and GRK2 inh 38.0.
CCNC(=S)N(CCc1c(C)[nH]c2ccc(C)cc12)Cc1cccnc1 was read as MEKK2 mut-MEK5 12.0, MEKK2 WT-MEK5 116.0, MEKK3 PB1 HTS 106.0 and GRK2 inh 0.0.
Screening COc1cc(NC(=O)c2ccccc2Cl)c2ncccc2c1 returned MEKK2 mut-MEK5 26.0*, MEKK2 WT-MEK5 104.0, MEKK3 PB1 HTS 105.0, GRK2 inh 0.0, MEKK2wt confirm 107.0, MEKK2mut confirm 3.0 and MEKK3-MEK5 inh 106.0.
Cc1cccc(C)c1Nc1ncnc(N)c1[N+](=O)[O-] was read as MEKK2 mut-MEK5 51.0*, MEKK2 WT-MEK5 119.0, MEKK3 PB1 HTS 117.0, GRK2 inh 0.0, MEKK2wt confirm 107.0, MEKK2mut confirm 11.0 and MEKK3-MEK5 inh 104.0.
Screening COc1ccc(CCNC(=O)COC(=O)/C=C/c2ccc(OC)c(OC)c2)cc1 returned MEKK2 mut-MEK5 12.0, MEKK2 WT-MEK5 136.0, MEKK3 PB1 HTS 107.0 and GRK2 inh 0.0.
`CCSCCOC(=O)C1=C(C)NC(=O)NC1c1ccc2c(c1)OCO2` (stereo not drawn) gave MEKK2 mut-MEK5 0.0, MEKK2 WT-MEK5 101.0, MEKK3 PB1 HTS 99.0 and GRK2 inh 0.0.
Screening Cc1cc(C(=O)Nc2ccc(C#N)cc2)on1 returned MEKK2 mut-MEK5 -49.0, MEKK2 WT-MEK5 8.0*[inhibitor], MEKK3 PB1 HTS 4.0*[inhibitor], GRK2 inh 0.0, MEKK2wt confirm 95.0, MEKK2mut confirm -2.0 and MEKK3-MEK5 inh 99.0.
COc1ccc(N(C(=O)CNC(=O)c2cccs2)C(C(=O)NCC2CCCO2)c2ccccc2)cc1 (stereo not drawn) was read as MEKK2 mut-MEK5 -19.0, MEKK2 WT-MEK5 6.0*[inhibitor], MEKK3 PB1 HTS 5.0*[inhibitor], GRK2 inh 15.0, MEKK2wt confirm 105.0, MEKK2mut confirm 4.0 and MEKK3-MEK5 inh 104.0.
For CCCN1C(=O)/C(=C\C=C2/Sc3ccccc3N2CC)SC1=S the results were MEKK2 mut-MEK5 -26.0, MEKK2 WT-MEK5 7.0*[inhibitor], MEKK3 PB1 HTS 37.0*[inhibitor], MEKK2wt confirm 30.0, MEKK2mut confirm -28.0 and MEKK3-MEK5 inh 71.0*.
`COc1ccc2cc3cc(C(=O)Nc4cc(OC)c(OC)c(OC)c4)oc3nc2c1` gave MEKK2 mut-MEK5 1.0, MEKK2 WT-MEK5 98.0, MEKK3 PB1 HTS 93.0 and GRK2 inh 0.0.
`C#CCOCCOCCOCCNc1nc(N2CCOCC2)nc(N2CCN(C(=O)[C@H](CCC(=O)O)n3cc([C@@H](N)CCCCN)nn3)CC2)n1` gave GRK2 inh 0.0.
Cc1cccc(NS(=O)(=O)c2cccs2)c1 was read as MEKK2 mut-MEK5 -3.0, MEKK2 WT-MEK5 91.0, MEKK3 PB1 HTS 93.0 and GRK2 inh 5.0.
Cc1noc(NS(=O)(=O)c2ccc(NC(=O)CSc3nnc(-c4ccccc4)n3C3CCCCC3)cc2)c1C was read as MEKK2 mut-MEK5 -3.0, MEKK2 WT-MEK5 92.0, MEKK3 PB1 HTS 97.0 and GRK2 inh 1.0.
For O=C1COc2ccc(C(=O)CSc3nnc(Cc4cccs4)n3-c3ccc(Cl)cc3)cc2N1 the results were MEKK2 mut-MEK5 -24.0, MEKK2 WT-MEK5 65.0, MEKK3 PB1 HTS 55.0*[inhibitor], GRK2 inh 4.0, MEKK2wt confirm 101.0, MEKK2mut confirm 4.0 and MEKK3-MEK5 inh 108.0.
